Data reported in PubChem BioAssay (EPA / NIEHS).
Active and inactive are the calls of the source. How the source made its calls: active means hit-call score of the fitted dose curve at least 0.9, where 1 is the maximum; inactive means score below 0.9.

Assays:
Settings in all cases: mRNA level, 48 h; actives raise or lower the signal
[1] = read-out: Insulin-like growth factor-binding protein 1 (IGFBP1), IGFBP1 (gene 3484); experiment: LTEA_HepaRG_IGFBP1: Life Technologies and Expression Analysis (LTEA) Assay for Insulin-like growth factor-binding protein 1 (IGFBP1) using HepaRG (AID 2283508)
How it was run: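 Differentiated human HepaRG cells in serum-free induction medium were exposed in duplicate for 48 h to eight concentrations, top 100 uM with half-log dilutions, in 0.5% DMSO. Transcript levels came from qRT-PCR normalised to ACTB, GAPDH and POLR2A, fitted bidirectionally against DMSO.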

[2] = read-out: Interleukin 6 (IL6), IL6 (gene 3569); experiment: LTEA_HepaRG_IL6: Life Technologies and Expression Analysis (LTEA) Assay for Interleukin 6 (IL6) using HepaRG (AID 2283509)
How it was run: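 Differentiated human HepaRG cells, plated 48 h then switched to serum-free induction medium, were exposed in duplicate for 48 h to eight half-log concentrations up to 100 uM in 0.5% DMSO. IL6 mRNA measured by qRT-PCR, normalized to ACTB/GAPDH/POLR2A.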

[3] = read-out: Interleukin 6 Receptor (IL6R), IL6R (gene 3570); experiment: LTEA_HepaRG_IL6R: Life Technologies and Expression Analysis (LTEA) Assay for Interleukin 6 Receptor (IL6R) using HepaRG (AID 2283510);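 on AC50: TaqMan qRT-PCR signal normalized to ACTB GAPDH and POLR2A housekeeping genes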
How it was run: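 Readout is IL6R transcript level by TaqMan qRT-PCR, normalized to three housekeeping genes and fitted bidirectionally against 0.5% DMSO controls. Human HepaRG cells received chemicals for 48 h in serum-free induction medium, highest concentration 100 uM.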

[4] = read-out: Potassium channel subfamily K member 1 (KCNK1), KCNK1 (gene 3775); experiment: LTEA_HepaRG_KCNK1: Life Technologies and Expression Analysis (LTEA) Assay for Potassium channel subfamily K member 1 (KCNK1) using HepaRG (AID 2283511)
How it was run: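 Differentiated human HepaRG cells in serum-free induction medium were exposed in duplicate for 48 h to 8 half-log concentrations up to 100 uM in 0.5% DMSO. KCNK1 mRNA was measured by TaqMan qRT-PCR, normalized to ACTB, GAPDH and POLR2A, and fitted bidirectionally versus DMSO.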

[5] = read-out: Keratin 19 (KRT19), KRT19 (gene 3880); experiment: LTEA_HepaRG_KRT19: Life Technologies and Expression Analysis (LTEA) Assay for Keratin 19 (KRT19) using HepaRG (AID 2283512)
How it was run: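 Differentiated human HepaRG cells, plated 48 h, were exposed in duplicate for 48 h in serum-free induction medium to eight half-log concentrations up to 100 uM in 0.5% DMSO. KRT19 mRNA was quantified by qRT-PCR, normalized to ACTB, GAPDH and POLR2A, and fitted bidirectionally versus DMSO.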

[6] = read-out: JUN Transcription Factor, JUN (gene 3725); experiment: LTEA_HepaRG_JUN: Life Technologies and Expression Analysis (LTEA) Assay for JUN Transcription Factor using HepaRG (AID 2283513)
How it was run: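 Cells plated 48 h, medium switched to serum-free induction medium, then dosed 48 h (100 uM top, half-log dilutions, 0.5% DMSO). RNA isolated; JUN measured by qRT-PCR against three housekeeping genes; gain or loss fitted relative to DMSO.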

[7] = read-out: Lipase C (LIPC), LIPC (gene 3990); experiment: LTEA_HepaRG_LIPC: Life Technologies and Expression Analysis (LTEA) Assay for Lipase C (LIPC) using HepaRG (AID 2283514)
How it was run: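 Differentiated human HepaRG cells in serum-free induction medium were exposed in duplicate for 48 h to eight concentrations (top 100 uM, half-log steps, 0.5% DMSO). LIPC mRNA was quantified by TaqMan qRT-PCR, normalized to ACTB, GAPDH and POLR2A, with bidirectional fitting versus DMSO.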

[8] = read-out: Lipoprotein lipase (LPL), LPL (gene 4023); experiment: LTEA_HepaRG_LPL: Life Technologies and Expression Analysis (LTEA) Assay for Lipoprotein lipase (LPL) using HepaRG (AID 2283515)
How it was run: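 Differentiated human HepaRG cells in serum-free induction medium were exposed in duplicate for 48 h to eight half-log concentrations (top 100 uM) in 0.5% DMSO. LPL mRNA was quantified by TaqMan qRT-PCR, normalized to ACTB, GAPDH and POLR2A.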

[9] = read-out: MicroRNA 122 (MIR122), gene 406906; experiment: LTEA_HepaRG_MIR122: Life Technologies and Expression Analysis (LTEA) Assay for MicroRNA 122 (MIR122) using HepaRG (AID 2283516); further: the transcript read is the microRNA miR-122
How it was run: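 HepaRG plated 48 h, switched to serum-free induction medium, then treated in duplicate for 48 h (100 uM top, half-log steps, 0.5% DMSO vehicle). RNA isolated, qRT-PCR performed, concentration-response fitted both directions relative to DMSO.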

[10] = read-out: matrix metalloproteinase-10 (MMP10), MMP10 (gene 4319); experiment: LTEA_HepaRG_MMP10: Life Technologies and Expression Analysis (LTEA) Assay for matrix metalloproteinase-10 (MMP10) using HepaRG (AID 2283517)
How it was run: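 HepaRG, collagen I, ~100,000 cells/well; serum-free induction medium; 48 h exposure, duplicate, 8-pt half-log to 100 uM, 0.5% DMSO. Readout: TaqMan qRT-PCR, normalized to ACTB/GAPDH/POLR2A; bidirectional fit vs DMSO.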

Row | Compound | outcome [1] | outcome [2] | outcome [3] | outcome [4] | outcome [5] | outcome [6] | outcome [7] | outcome [8] | outcome [9] | outcome [10] | AC50 [1] | AC50 [2] | AC50 [3] | AC50 [4] | AC50 [7] | AC50 [8] | AC50 [9] | AC50 [10]
1 | CC(C)(C)c1ccccc1 | inactive | inactive | inactive | inactive | inactive | inactive | inactive | inactive | inactive | inactive |  |  |  |  |  |  |  | 
2 | CC(=O)S[C@H](C(=O)N[C@H]1Cc2ccccc2[C@H]2CCC[C@@H](C(=O)O)N2C1=O)C(C)C | inactive | inactive | inactive | inactive | inactive | inactive | inactive | inactive | inactive | inactive |  |  |  |  |  |  |  | 
3 | CC(=O)OCC(COC(C)=O)OC(C)=O | inactive | inactive | inactive | inactive | inactive | inactive | inactive | inactive | inactive | inactive |  |  |  |  |  |  |  | 
4 | CCCCC(CC)COC(=O)CCCCCCCC(=O)OCC(CC)CCCC (configuration not stated) | inactive | inactive | inactive | inactive | inactive | inactive | inactive | inactive | inactive | inactive |  |  |  |  |  |  |  | 
5 | C#CC(O)C(CC)CCCC (configuration not stated) | inactive | inactive | inactive | inactive | inactive | inactive | inactive | inactive | inactive | inactive |  |  |  |  |  |  |  | 
6 | Oc1ccc(O)cc1 | inactive | inactive | inactive | inactive | inactive | inactive | inactive | inactive | inactive | inactive |  |  |  |  |  |  |  | 
7 | CC(C)OC(=O)C(C)(C)Oc1ccc(C(=O)c2ccc(Cl)cc2)cc1 | inactive | inactive | inactive | inactive | inactive |  | inactive | inactive | inactive | inactive |  |  |  |  |  |  |  | 
8 | NC1CCCCC1 | inactive | inactive | inactive | inactive | inactive | inactive | inactive | inactive | inactive | inactive |  |  |  |  |  |  |  | 
9 | S=c1[nH]c2ccccc2s1 | inactive | inactive | inactive | inactive | inactive | inactive | inactive | inactive | inactive | inactive |  |  |  |  |  |  |  | 
10 | CCCCC(CC)COP(=O)(OCC(CC)CCCC)OCC(CC)CCCC (configuration not stated) | inactive | inactive | inactive | inactive | inactive | inactive | inactive | inactive | inactive | inactive |  |  |  |  |  |  |  | 
11 | CC(=O)OC1CC(C)OC(C)O1 (configuration not stated) | inactive | inactive | inactive | inactive | inactive | inactive | inactive | inactive | inactive | inactive |  |  |  |  |  |  |  | 
12 | CC(COCC(C)OC(=O)c1ccccc1)OC(=O)c1ccccc1 (configuration not stated) | inactive | inactive | inactive | inactive | inactive | inactive | inactive | inactive | inactive | inactive |  |  |  |  |  |  |  | 
13 | Oc1ccccc1O | inactive | inactive | inactive | inactive | inactive | inactive | inactive | inactive | inactive | inactive |  |  |  |  |  |  |  | 
14 | Nc1nc(Cl)nc2c1ncn2[C@H]1C[C@H](O)[C@@H](CO)O1 |  |  |  |  | inactive |  |  |  |  |  | 4820 nM (active) | 16100 nM (active) | 603 nM (active) | 1360 nM (active) | 1030 nM (active) | 1030 nM (active) | 1550 nM (active) | 1720 nM (active)
15 | CCCCc1nc2cccnc2n1Cc1ccc(-c2ccccc2-c2nnn[nH]2)cc1 | inactive | inactive | inactive | inactive |  | inactive | inactive | inactive | inactive | inactive |  |  |  |  |  |  |  | 
16 | Cc1cn([C@H]2C=C[C@@H](CO)O2)c(=O)[nH]c1=O | inactive | inactive | inactive | inactive | inactive | inactive | inactive | inactive | inactive | inactive |  |  |  |  |  |  |  | 
17 | O=C1O[C@H]([C@H](O)CO)C(O)=C1O | inactive | inactive | inactive | inactive | inactive | inactive | inactive | inactive | inactive | inactive |  |  |  |  |  |  |  | 
18 | CCCC[C@H]1CN(CC2CCOCC2)C(=O)OC12CCN(C1(C)CCN(C(=O)c3c(C)ncnc3C)CC1)CC2 | inactive | inactive | inactive | inactive | inactive | inactive | inactive | inactive | inactive | inactive |  |  |  |  |  |  |  | 
